Measured values taken from PubChem BioAssay AID430 (Sanford-Burnham Center for Chemical Genomics, 2006).
About 1,100 (1.7%) of roughly 63,000 compounds were called active. The full list was thinned out, with actives kept by preference. Measured potencies and affinities stand elsewhere. Values without a mark were called inactive. No stated cut-off is given here; in the data, active means cytotoxicity above about 50%; inactive means the rest.

assay: cytotoxicity in HPDE-C7 cells, cell-based, fluorescence, HTS (AID 430); details: HPDE-C7 pancreatic duct cells viability, at 10 µM, hits give high values;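 further: cells exposed to compound for 48 hours before viability readout; 0% = vehicle and 100% = reference cytotoxic drug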

Question: With `O=C(NCc1ccccn1)c1cc2cc(Br)ccc2oc1=O` as the compound, how does the cytotoxicity read?
Answer: 4.9%

Question: For `COc1cccc(-c2cc(C(F)(F)F)nc(N3CCOCC3)n2)c1`, which cytotoxicity is on record?
Answer: -14%

Question: For `COc1ccccc1OCCCCNCCO`, which cytotoxicity is on record?
Answer: -0.7%

Question: For `COc1ccc(OC)c(CC(NC(C)=O)C(=O)NC2CCN(c3nc(C)cc(C)c3C#N)CC2)c1` (configuration not stated), which cytotoxicity is on record?
Answer: -6.9%

Question: With `Oc1ccc2ccccc2c1/C=N/n1cnnc1` as the compound, how does the cytotoxicity read?
Answer: 10.5%

Question: For `CCCOc1ccccc1C1CC(=O)Nc2cc3c(cc21)OCCO3` (configuration not stated), which cytotoxicity is on record?
Answer: 63% (active)

Question: Which cytotoxicity does the source give for `CCCCOC(=O)c1ccc(NC(C)=O)cc1` here?
Answer: -11.4%

Question: For `O=C(Nc1ccc2oc(-c3ccccc3)nc2c1)c1cccnc1`, which cytotoxicity is on record?
Answer: 18.1%

Question: Which cytotoxicity does the source give for `COC(=O)c1ccc(N2C(=O)CC(NCc3ccccc3)C2=O)cc1` (configuration not stated) here?
Answer: -3%

Question: Which cytotoxicity does the source give for `CCOc1cc(C#N)c(NC(=O)c2ccnn2C)cc1OCC` here?
Answer: 23.5%

Question: Which cytotoxicity does the source give for `Cc1[nH]nc2c1C1(CCN(C(=O)c3ccccc3)CC1)C(C#N)=C(N)O2` here?
Answer: -19.1%

Question: With `O=c1c2c3nc4ccccc4nc3n(-c3ccc4c(c3)OCCO4)c2ncn1CC1CCCO1` (configuration not stated) as the compound, how does the cytotoxicity read?
Answer: 0.3%

Question: Which cytotoxicity does the source give for `COc1ccc(-c2nc3ccccc3c(=O)n2CCCn2ccnc2)cc1` here?
Answer: -0.2%

Question: For `O=C(CCCOc1ccc(Cl)cc1Cl)N1CCN(c2ccccn2)CC1`, which cytotoxicity is on record?
Answer: 3.1%

Question: Which cytotoxicity does the source give for `Cc1c(C(=O)OCCOC(C)C)[nH]c2c1C(=O)CC(C)(C)C2` here?
Answer: -12%

Question: Which cytotoxicity does the source give for `CC(=O)NC(c1ccco1)c1ccc2cccnc2c1O` (configuration not stated) here?
Answer: 31.1%

Question: For `O=C(c1cc(-c2ccncc2)nc2ccccc12)N1CCN(c2ccccn2)CC1`, which cytotoxicity is on record?
Answer: 56.1% (active)

Question: With `Cc1cccc(N2CCN(c3cccc(C)c3)C2c2cccnc2)c1` as the compound, how does the cytotoxicity read?
Answer: 52.6% (active)

Question: With `CCN(c1cccc(C(F)(F)F)c1)S(=O)(=O)c1ccc2c(c1)CCN2C(=O)C1CC1` as the compound, how does the cytotoxicity read?
Answer: -11.3%

Question: Which cytotoxicity does the source give for `CSc1nc(N)nc(SCC(=O)c2ccc(C)cc2)c1C#N` here?
Answer: 3.8%

Question: Which cytotoxicity does the source give for `CN1Cc2c(N3CCOCC3)nc(SCc3ccccc3)c(C#N)c2CC1(C)C` here?
Answer: 51.3% (active)

Question: With `CCc1c(C)nc2ncnn2c1N1CCC(C(=O)Nc2cccc(C(C)=O)c2)CC1` as the compound, how does the cytotoxicity read?
Answer: -7.9%

Question: With `O=C(Nc1cccc(Cl)c1N1CCCC1)c1ccc(Br)o1` as the compound, how does the cytotoxicity read?
Answer: 75% (active)

Question: Which cytotoxicity does the source give for `O=S(=O)(NCCc1ccccn1)c1cccs1` here?
Answer: -28.8%

Question: Which cytotoxicity does the source give for `c1ccc(-c2oc3ncnc(NCCCN4CCOCC4)c3c2-c2ccccc2)cc1` here?
Answer: 48.6%

Question: Which cytotoxicity does the source give for `O=C(CSc1nnc(COc2ccc(Cl)cc2)o1)OC1CCCCC1` here?
Answer: -7.9%

Question: For `COc1ccc(C2NC(=O)c3n[nH]c(C)c32)c(OC)c1` (configuration not stated), which cytotoxicity is on record?
Answer: 4.3%
